Measurements taken from PubChem BioAssay (NCI).
Compounds without any hit were thinned out: in the full panel of roughly 79,000, 15% have a hit. Activity calls are given as the source filed them. No stated cut-off is given here; in the data, active means growth inhibition above about 70%; inactive means the rest.

How the values were obtained:
[1] = NCI Yeast Anticancer Drug Screen. Data for the rad52 strain (AID 147);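 further: 0% = growth of vehicle-treated control cultures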; settings: S. cerevisiae rad52 mutant growth inhibition, active compounds read high
Method in brief: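 Vehicle-treated cultures served as the reference for growth inhibition of compound-exposed yeast bearing a DNA repair mutation.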

[2] = NCI Yeast Anticancer Drug Screen. Data for the wt1 strain (AID 149);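 further: 0% = growth of vehicle-treated wt1 cultures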; settings: S. cerevisiae wt1 strain (SPY 50644) growth inhibition, active compounds read high
Method in brief: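 Readout: yeast growth inhibition, normalised to vehicle controls, in the wt1 strain exposed to test compounds.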

[3] = NCI Yeast Anticancer Drug Screen. Data for the rad50EPP+ strain (AID 151);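 further: 0% = growth of vehicle-treated control cultures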; settings: S. cerevisiae rad50 mutant strain, active compounds read high
Method in brief: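 In this screen, rad50EPP+ yeast were exposed to compounds. Growth inhibition was scored against vehicle-treated controls.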

[4] = NCI Yeast Anticancer Drug Screen. Data for the mgt1 strain (AID 153); settings: S. cerevisiae mgt1 mutant growth inhibition, active compounds read high
Method in brief: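 mgt1 strain exposed; growth vs vehicle control recorded as inhibition.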

[5] = NCI Yeast Anticancer Drug Screen. Data for the rad50 strain (AID 155);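 further: 0% = growth of vehicle-only cultures of the same strain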; settings: S. cerevisiae rad50 strain growth inhibition, active compounds read high
Method in brief: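 Compounds were tested on a yeast strain with an engineered DNA damage repair alteration; the reported value is growth inhibition normalised to vehicle treatment.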

[6] = NCI Yeast Anticancer Drug Screen. Data for the mec2-1 strain (AID 157); settings: S. cerevisiae mec2-1 strain, active compounds read high
Method in brief: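 Vehicle-treated cultures served as reference for growth inhibition of compound-exposed mec2-1 yeast.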

[7] = NCI Yeast Anticancer Drug Screen. Data for the sgs1 mgt1 strain (AID 161);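 further: 0% = growth of cultures given vehicle only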; settings: S. cerevisiae sgs1 mgt1 strain, active compounds read high
Method in brief: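 Read-out: growth inhibition vs vehicle controls. Cells: mutant yeast strain deficient in DNA damage repair.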

[8] = NCI Yeast Anticancer Drug Screen. Data for the CLN2oe strain (AID 163);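 further: 0% = growth of vehicle-only control cultures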; settings: S. cerevisiae CLN2oe strain, active compounds read high
Method in brief: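 Inhibition relative to vehicle-treated yeast is reported. Cells: strain with genetic alteration in cell-cycle control, grown with compound.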

[9] = NCI Yeast Anticancer Drug Screen. Data for the cln2 rad14 strain (AID 165);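 further: 0% = growth equal to vehicle treated cultures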; settings: S. cerevisiae cln2 rad14 strain, active compounds read high
Method in brief: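 Each compound was tested on cln2 rad14 yeast. Inhibition of growth was calculated against vehicle-exposed controls.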

[10] = NCI Yeast Anticancer Drug Screen. Data for the bub3 strain (AID 167); settings: S. cerevisiae bub3 mutant strain, active compounds read high
Method in brief: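 Growth of a checkpoint-deficient yeast mutant is measured after compound exposure. Values represent inhibition relative to vehicle.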

[11] = NCI Yeast Anticancer Drug Screen. Data for the wt2 strain (AID 169);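 further: 0% = growth of vehicle-treated yeast cultures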; settings: S. cerevisiae wt2 strain growth inhibition, active compounds read high
Method in brief: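 Inhibition of yeast growth was determined after compound treatment, normalised to controls receiving only vehicle.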

[12] = NCI Yeast Anticancer Drug Screen. Data for the mlh1 strain (AID 171);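 further: 0% = growth of vehicle-treated control cultures of the same strain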; settings: S. cerevisiae mlh1 strain growth inhibition, active compounds read high
Method in brief: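 Vehicle-normalised growth inhibition of a repair- or checkpoint-altered yeast strain following compound treatment.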

[13] = NCI Yeast Anticancer Drug Screen. Data for the sgs1 strain (AID 173);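 further: 0% = growth of vehicle-only control cultures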; settings: S. cerevisiae sgs1 mutant, active compounds read high
Method in brief: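 Screen format: yeast with repair or checkpoint alterations, compound exposure, growth read relative to vehicle.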

[14] = NCI Yeast Anticancer Drug Screen. Data for the mlh1 rad18 strain (AID 175); settings: S. cerevisiae mlh1 rad18 strain growth inhibition, active compounds read high
Method in brief: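 Vehicle-treated cultures served as the reference for growth inhibition in a yeast strain carrying DNA damage repair alterations exposed to each compound.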

[15] = NCI Yeast Anticancer Drug Screen. Data for the rad18 strain (AID 177); settings: S. cerevisiae rad18 mutant growth inhibition, active compounds read high
Method in brief: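 Test articles were incubated with altered yeast defective in DNA damage repair. Results are given as inhibition of growth versus vehicle.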

[16] = at 5.0 µM (retest, dose inferred, filed as 0.5)
[17] = at 50.0 µM (retest, dose inferred, filed as 5.0)

Measured: growth inhibition

O=c1c2ccccc2nc(-c2ccccc2)n1O
active: [1]; at 33.0 µM 95% | [1]; at 100.0 µM 97% | [2]; at 33.0 µM 97% | [2]; at 100.0 µM 97% | [3]; at 33.0 µM 82% | [3]; at 100.0 µM 87% | [4]; at 11.0 µM 92% | [4]; at 33.0 µM 98% | [4]; at 100.0 µM 97% | [5]; at 11.0 µM 89% | [5]; at 33.0 µM 97% | [5]; [17] 99% | [5]; at 50.0 µM 99% | [5]; at 100.0 µM 98% | [6]; at 33.0 µM 96% | [6]; [17] 99% | [6]; at 50.0 µM 98.2% | [6]; at 100.0 µM 97% | [7]; [17] 99% | [7]; at 50.0 µM 98.8% | [8]; at 33.0 µM 86% | [8]; at 100.0 µM 88% | [9]; [17] 96% | [9]; at 50.0 µM 97% | [10]; at 11.0 µM 78% | [10]; at 33.0 µM 95% | [10]; [17] 99% | [10]; at 50.0 µM 97.9% | [10]; at 100.0 µM 95% | [11]; at 11.0 µM 96% | [11]; at 33.0 µM 98% | [11]; at 100.0 µM 98% | [12]; at 11.0 µM 95% | [12]; at 33.0 µM 98% | [12]; at 100.0 µM 98% | [13]; at 11.0 µM 93% | [13]; at 33.0 µM 97% | [13]; at 100.0 µM 97% | [14]; [17] 99% | [14]; at 50.0 µM 98.5% | [15]; at 11.0 µM 89% | [15]; at 33.0 µM 97% | [15]; at 100.0 µM 97%
inactive: [1]; at 1.2 µM 16% | [1]; at 3.7 µM 19% | [1]; at 11.0 µM 62% | [2]; at 1.2 µM 12% | [2]; at 3.7 µM 15% | [2]; at 11.0 µM 63% | [3]; at 1.2 µM 3% | [3]; at 3.7 µM 3% | [3]; at 11.0 µM 16% | [4]; at 1.2 µM 31% | [4]; at 3.7 µM 26% | [5]; at 1.2 µM 36% | [5]; at 3.7 µM 39% | [5]; [16] 45% | [6]; at 1.2 µM 18% | [6]; at 3.7 µM 16% | [6]; [16] 14% | [6]; at 11.0 µM 55% | [7]; [16] 66% | [8]; at 1.2 µM 1% | [8]; at 3.7 µM 9% | [8]; at 11.0 µM 29% | [9]; [16] -11% | [10]; at 1.2 µM 12% | [10]; at 3.7 µM 18% | [10]; [16] 43% | [11]; at 1.2 µM 24% | [11]; at 3.7 µM 55% | [12]; at 1.2 µM 50% | [12]; at 3.7 µM 48% | [13]; at 1.2 µM 32% | [13]; at 3.7 µM 48% | [14]; [16] 55% | [15]; at 1.2 µM 39% | [15]; at 3.7 µM 35%

COC(=O)NC1C(C)OC(OC2C/C=C(/C)C3C=CC4C(OC5CC(OC6CC(O)C(OC7CC(O)C(OC)C(C)O7)C(C)O6)C(O)C(C)O5)C(C)CC(C)C4C3(C)/C(O)=C3\C(=O)OC4(CC(C)C(CO)=CC4/C=C\2C)C3=O)CC1(C)[N+](=O)[O-] (stereo unspecified)
inactive: [1]; at 1.2 µM 15% | [1]; at 3.7 µM 40% | [1]; at 11.0 µM 41% | [1]; at 33.0 µM 38% | [1]; at 100.0 µM 21% | [2]; at 1.2 µM 10% | [2]; at 3.7 µM 22% | [2]; at 11.0 µM 20% | [2]; at 33.0 µM 22% | [2]; at 100.0 µM 10% | [3]; at 1.2 µM 10% | [3]; at 3.7 µM 8% | [3]; at 11.0 µM 11% | [3]; at 33.0 µM 5% | [3]; at 100.0 µM 11% | [4]; at 1.2 µM -7% | [4]; at 3.7 µM 2% | [4]; at 11.0 µM -1% | [4]; at 33.0 µM 8% | [4]; at 100.0 µM 7% | [5]; at 1.2 µM 5% | [5]; at 3.7 µM 16% | [5]; [16] 23% | [5]; at 11.0 µM 22% | [5]; at 33.0 µM 21% | [5]; [17] 40% | [5]; at 50.0 µM 5.7% | [5]; at 100.0 µM 16% | [6]; at 1.2 µM 2% | [6]; at 3.7 µM -5% | [6]; [16] 9% | [6]; at 11.0 µM -4% | [6]; at 33.0 µM 5% | [6]; [17] 34% | [6]; at 50.0 µM -7.4% | [6]; at 100.0 µM -3% | [7]; [16] 13% | [7]; [17] 27% | [7]; at 50.0 µM 9.1% | [8]; at 1.2 µM 27% | [8]; at 3.7 µM 15% | [8]; at 11.0 µM 20% | [8]; at 33.0 µM 18% | [8]; at 100.0 µM 28% | [9]; [16] 44% | [9]; [17] 33% | [9]; at 50.0 µM 14.8% | [10]; at 1.2 µM 22% | [10]; at 3.7 µM 19% | [10]; [16] 34% | [10]; at 11.0 µM 13% | [10]; at 33.0 µM 9% | [10]; [17] 26% | [10]; at 50.0 µM 10.7% | [10]; at 100.0 µM 9% | [11]; at 1.2 µM -42% | [11]; at 3.7 µM -37% | [11]; at 11.0 µM -47% | [11]; at 33.0 µM -30% | [11]; at 100.0 µM -21% | [12]; at 1.2 µM -4% | [12]; at 3.7 µM 5% | [12]; at 11.0 µM 3% | [12]; at 33.0 µM 3% | [12]; at 100.0 µM -2% | [13]; at 1.2 µM 0% | [13]; at 3.7 µM -8% | [13]; at 11.0 µM -15% | [13]; at 33.0 µM -13% | [13]; at 100.0 µM -10% | [14]; [16] 27% | [14]; [17] 65% | [14]; at 50.0 µM 10.6% | [15]; at 1.2 µM 1% | [15]; at 3.7 µM 17% | [15]; at 11.0 µM 14% | [15]; at 33.0 µM 14% | [15]; at 100.0 µM 13%
